Measured values published in the supplement of paper PMC9477273.

Test system: DRIVER-selected RNA biosensor (aptazyme) pool
Experiment: maximum fold change of ribozyme cleavage across biosensor pool versus no-compound control; higher = stronger biosensor response (ligand inhibits cleavage)
Settings: 10 µM
Description: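 CleaveSeq: a pool of resynthesized hammerhead-ribozyme RNA biosensors (sTRSV scaffold with randomized loops, 1,730 sequences) was T7-transcribed at 37 °C for 15-30 min with a single compound at 10 µM. Cleaved and uncleaved products were counted by NGS, and fold change of cleavage was computed against the DMSO-only condition. The value is the maximum fold change of cleavage over all biosensors in the pool. About 255 compounds were tested individually.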

Compound	maximum fold change
N/C(=N\OC(=O)N1CCOCC1)c1cccnc1	3.37
COc1ccc(C(=O)Cn2c3ccccc3n3nc(-c4ccccc4)nc23)cc1OC	4.22
CCOc1ccc2c(c1)[N+](C)=C(/C=C/c1ccc(C(=O)OC)cc1)C2(C)C	2.67
COc1ccc(cc1)/C=CC(=O)NCC(=O)O	3.29
Cc1cc(NC(=O)CSc2nnc(-c3ccc(C)c(C)c3)o2)no1	2.25
CCN(Cc1ccccc1)Cc1csc(C)c1C	3.07
C=CCNC(=O)c1c(C)c(C(=O)OCC)n(C)c1C	2.81
CC1=C(C(=O)NCCC2=CCCCC2)C2(CCC(C)CC2)OC1=O (stereo not given)	2.79
Cc1ccc(-c2nc(CS(=O)(=O)CC(=O)NCCCN(C)Cc3ccccc3)c(C)o2)cc1	3.58
Cc1ccc(S(=O)(=O)NC(CC(=O)O)c2cccs2)cc1 (stereo not given)	2.72
Cc1c(C(=O)NC2CCCCCC2)sc2ncnc(N3CCCCC3C)c12 (stereo not given)	2.58
COCCNCc1c(C(=O)O)c(C)n(Cc2ccccc2F)c1C	2.4
COc1cccc(-c2nc3sc4c(c3c(=O)n2CC(=O)NC2CCCCC2)CCCC4)c1	1.74
CCOc1cc2c(cc1OCC)C1C(C(=O)N(CC)Cc3ccccc3)c3ccccc3C(=O)N1CC2 (stereo not given)	3.54
COc1ccc2c(c1)c(C(=O)O)c(C)n2CCc1ccc(OC)c(OC)c1	2.38
COc1cccc(/C=N/NC(=N)N)c1O	5.16
COc1ccc(S(=O)(=O)N2CCCN(CC(=O)C(C)(C)C)CC2)cc1	2.33
O=C(c1ccc(CS(=O)c2cccc(Cl)c2)o1)N1CCN(C2CCCCC2)CC1 (stereo not given)	2.71
CCO/C=N/c1oc(C)c(C)c1C#N	3.22
Cn1c(-c2ccc3c(c2)OCO3)cnc1NCc1cc(Br)ccc1F	3.3

Compound	maximum fold change
CCOC(=O)c1cnc2c(OC)cccc2c1NCCCN(CC)CC	6.68
COc1ccc(Br)cc1CNCc1sc(C(=O)O)cc1C	3.28
CCOc1ccc(CCNC(=O)Cn2ccc3cc(S(=O)(=O)N4CCCC4)ccc32)cc1	3.07
COc1ccc(CCn2c(SCC(=O)Nc3cc(C)n[nH]3)nc3ncccc3c2=O)cc1OC	11.2
CCOC(=O)c1ccc(-c2sc3nc(N4CCOCC4)c4c(c3c2N)CC(C)(C)OC4)o1	2.03
O=C(Cn1ccc2cc(S(=O)(=O)N3CCCC3)ccc21)NC1CC1	2.36
O=c1cc(-c2ccccc2)[nH]c2nc(C(F)(F)F)nn12	3.78
CS(=O)(=O)c1ccc2nc(NC(=O)c3cc4ccccc4o3)sc2c1	7.28
Cn1c(=O)[nH]c(=O)c2c1nc(NCCCn1ccnc1)n2CCCc1ccccc1	1.96
Clc1ccc2nc3c4ccccc4cnn3c2c1	3.12
COc1ccc(cc1)C1=N/C(=Cc2cc(OC)ccc2OC)/C(=O)O1	1.9
COCCN1C(=O)c2ccccc2C(C(=O)N2CCC(C)CC2)C1c1cn(C)c2ccccc12 (stereo not given)	4.72
Cc1ccc2c(CNC3CCC(C)CC3)c(C(=O)O)n(Cc3ccccc3F)c2c1 (stereo not given)	2.5
COc1ccc2nc3oc(C(=O)NCCCN4CCC(Cc5ccccc5)CC4)cc3cc2c1	5.98
CCOC(=O)C1=C(C)NC2=C(C(=O)c3ccccc32)C1c1ccc(C(F)(F)F)cc1 (stereo not given)	2.29
CCOC(=O)c1cnc2c(OC)cccc2c1NCC1COc2ccccc2O1 (stereo not given)	7.13
O=S(=O)(NCc1ccccn1)c1ccc(Br)cc1Br	1.99
Cc1ccn2c(=O)c(C(=O)Nc3cccnc3)cnc2c1	10.8
Cc1oc(-c2ccccc2F)nc1CS(=O)(=O)CC(=O)NC1CCCC(C)C1C (stereo not given)	4.66
O=C(c1cc(-c2ccccc2)n[nH]1)N1CCc2ccccc2C1	4.06
